Where “and” joins values, the source holds several entries; their conditions need not be identical. Equal values may be shown once. Calls of active or inactive are those of the source. How the calls were made is not given here. Starred links: 1 amine or outer side, 2 acyl side, 3 side chain; linkers in the order of their positions; H or OH if unused. Positions of bridges follow the written chain, without caps; N, C: chain ends. Non-standard residues stand in square brackets, D forms with d. Residues, ends and D or L forms follow the SMILES beside them. ξ: configuration not given here. *: point of attachment. ΔAla(3-NHCONH2) = NC(=O)NC=C(N)C(=O)O; X1 = NC1=NCCC(C(N[*:1])C(=O)[*:2])N1; ξβ3hOrn = NCCCC(N)CC(=O)*; Dap = NC[CH](N)C(=O)O

For this assay the following is noted: Ebola virus entry assay, reporter ratio channel; AC50: Channel type: primary unless noted; outcome: Channel type: primary unless noted.
Take `NC(=O)N1c2ccccc2CC(=O)c2ccccc21`: the outcome was inactive. Consider `O=C(CCCN1CCC(O)(c2ccc(Cl)cc2)CC1)c1ccc(F)cc1`, for which the concentration at half-maximal activity (AC50) is 10 µM (active). On to `O=C(O)P(=O)(O)O`, for which the result was inactive. In the case of `C[C@H]1[C@H](NC(=O)/C(=N/OC(C)(C)C(=O)O)c2csc(N)n2)C(=O)N1S(=O)(=O)O` (stereo in doubt), the outcome was inactive. The same measure, in the same setting: the same measure for `CCCCc1nc(Cl)c(CO)n1Cc1ccc(-c2ccccc2-c2nn[nH]n2)cc1`: “inactive”. For the compound `Cc1cn[nH]c1`, the outcome was inactive.

`CC(C)NCC(O)COc1cccc2[nH]ccc12` (stereo not given): the half-maximal activity concentration (AC50) was 39.8 µM (active). As for `CC(C(=O)O)c1cccc(C(=O)c2ccccc2)c1` (stereo not given), the outcome was inactive. Regarding `CC(C)c1nc(CN(C)C(=O)N[C@H](C(=O)N[C@@H](Cc2ccccc2)C[C@H](O)[C@H](Cc2ccccc2)NC(=O)OCc2cncs2)C(C)C)cs1`, the half-maximal activity concentration (AC50) was 22.4 µM (active). In the case of `CC1=C(C(=O)O)N2C(=O)[C@@H](NC(=O)[C@H](N)c3ccc(O)cc3)[C@H]2SC1`, the result was inactive. The same measure, in the same setting: the same measure for `O=C1CCc2ccc(OCCCCN3CCN(c4cccc(Cl)c4Cl)CC3)cc2N1`: “inactive”. With `CC(S)C(=O)NCC(=O)O` (stereo not given), the outcome was inactive. Still for that read-out and setting: the same measure for `CCCN(CCC)CCc1cccc2c1CC(=O)N2`: “inactive”. Same read-out and setting: as for `NCC(CC(=O)O)c1ccc(Cl)cc1` (stereo not given), the entry is “inactive”. On to `Cc1ccccc1C(=O)Nc1ccc(C(=O)N2CCCC(O)c3cc(Cl)ccc32)c(C)c1` (stereo not given), for which the AC50 was 25.1 µM (active). For `NC(=O)OCC(COC(N)=O)c1ccccc1`, the outcome was inactive.

Take `O=C1C(=O)c2ccccc2C(O)=C1C1CCC(c2ccc(Cl)cc2)CC1` (stereo not given): the outcome was inactive. `Cc1[nH]cnc1CN1CCc2c(c3ccccc3n2C)C1=O`: the outcome was inactive. As to `COc1ccccc1OCCNCC(O)COc1cccc2[nH]c3ccccc3c12` (stereo not given), the AC50 is 2.24 µM (active). With `NC(=O)c1cn(Cc2c(F)cccc2F)nn1`, the result was inactive. As for `NCCCC(O)(P(=O)(O)O)P(=O)(O)O`, the outcome was “inactive [Channel type: confirmation]”. Still for that read-out and setting: the same measure for `CN(CCOc1ccc(CC2SC(=O)NC2=O)cc1)c1ccccn1` (stereo not given): “inactive”; for `N[C@@H]1CONC1=O`: “inactive”. In the case of `CCCC(CCC)C(=O)O`, the outcome was inactive. On the same count and under the same terms, the same measure for `CC(C)CC(N(C)C)C1(c2ccc(Cl)cc2)CCC1` (stereo not given): “inactive”; for `NCCCC(N)CC(=O)NCC1NC(=O)C(CO)NC(=O)C(N)CNC(=O)C(C2CCN=C(N)N2)NC(=O)C(=CNC(N)=O)NC1=O` (stereo not drawn) (H-[Dap]S[Dap](ξβ3hOrn)[ΔAla(3-NHCONH2)][X1]; lactam 1-C; configuration not given here): “inactive”. As for `C[C@]12CC[C@H]3[C@@H](CCC4=CC(=O)CC[C@@H]43)[C@@H]1CC[C@@H]2OC(=O)CCc1ccccc1`, the result was inactive. Still for that read-out and setting: as for `CCOC(=O)[C@H](CCc1ccccc1)N[C@@H](C)C(=O)N1[C@H](C(=O)O)C[C@@H]2CCC[C@@H]21`, the entry is “inactive”; as for `CC[C@@H](CO)NC(=O)[C@@H]1C=C2c3cccc4c3c(cn4C)C[C@H]2N(C)C1`, “inactive”; as for `COc1ccc(OC)c(C(O)CNC(=O)CN)c1` (stereo not given), “inactive”.

`O=C(O)CCCc1ccccc1`: the result was inactive. Regarding `NS(=O)(=O)c1cc2c(cc1Cl)NC=NS2(=O)=O`, the result was inactive.

`CC1=NS(=O)(=O)c2cc(Cl)ccc2N1`: the outcome was inactive. On the same count and under the same terms, the same measure for `O=c1[nH]cc(F)c(=O)[nH]1`: “inactive”. Still for that read-out and setting: the same measure for `C[C@@H](O)[C@H]1C(=O)N2C(C(=O)O)=C(S[C@@H]3CN[C@H](C(=O)N(C)C)C3)[C@H](C)[C@H]12`: “inactive”. The same measure, in the same setting: as for `O=C1CCC(N2C(=O)c3ccccc3C2=O)C(=O)N1` (stereo not given), the entry is “inactive”; as for `CC(C)(C(=O)O)c1ccc(C(O)CCCN2CCC(C(O)(c3ccccc3)c3ccccc3)CC2)cc1` (stereo not given), “inactive”. In the case of `CNCCC(Oc1ccc(C(F)(F)F)cc1)c1ccccc1` (stereo not given), the AC50 was 3.55 µM (active).

Regarding `CCOC(=O)c1ncn2c1CN(C)C(=O)c1cc(F)ccc1-2`, the result was inactive. On to `CCN(CC)C(=S)SSC(=S)N(CC)CC`, for which the AC50 was 7.94 µM (active) and 22.4 µM (active).

In general, AC50 refers to the concentration giving half of the maximal activity seen.
